Screens (PubChem)
MRP1 act: MRP-1 activation; AID 799; hit rate 0.61% among 140,000; H69AR cells + doxorubicin, viability rescue, CellTiter-Glo; viability increase, % at 10 µM;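 active = viability gain under doxorubicin at or above a set limit, the compound median plus 3 SD, cut at about 4.7% in these data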;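 note: MRP-1 overexpressing cells given doxorubicin 25 µM after compound pretreatment; 18-22 h compound pretreatment then 72 h with doxorubicin before readout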
PTPN22 act: increases human PTPN22 phosphatase activity; recombinant LYP, DiFMUP fluorescence; 0 = plate median, 100 = signal doubled; hit rate 0.11% among 96,000; AID 697; activation, % at 2 µM; Q9Y2R2;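 active = activation at 2 µM above a set limit, the mean plus 5 SD, cut at about 37% in these data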
Target sequence (Q9Y2R2 whole entry, looked up): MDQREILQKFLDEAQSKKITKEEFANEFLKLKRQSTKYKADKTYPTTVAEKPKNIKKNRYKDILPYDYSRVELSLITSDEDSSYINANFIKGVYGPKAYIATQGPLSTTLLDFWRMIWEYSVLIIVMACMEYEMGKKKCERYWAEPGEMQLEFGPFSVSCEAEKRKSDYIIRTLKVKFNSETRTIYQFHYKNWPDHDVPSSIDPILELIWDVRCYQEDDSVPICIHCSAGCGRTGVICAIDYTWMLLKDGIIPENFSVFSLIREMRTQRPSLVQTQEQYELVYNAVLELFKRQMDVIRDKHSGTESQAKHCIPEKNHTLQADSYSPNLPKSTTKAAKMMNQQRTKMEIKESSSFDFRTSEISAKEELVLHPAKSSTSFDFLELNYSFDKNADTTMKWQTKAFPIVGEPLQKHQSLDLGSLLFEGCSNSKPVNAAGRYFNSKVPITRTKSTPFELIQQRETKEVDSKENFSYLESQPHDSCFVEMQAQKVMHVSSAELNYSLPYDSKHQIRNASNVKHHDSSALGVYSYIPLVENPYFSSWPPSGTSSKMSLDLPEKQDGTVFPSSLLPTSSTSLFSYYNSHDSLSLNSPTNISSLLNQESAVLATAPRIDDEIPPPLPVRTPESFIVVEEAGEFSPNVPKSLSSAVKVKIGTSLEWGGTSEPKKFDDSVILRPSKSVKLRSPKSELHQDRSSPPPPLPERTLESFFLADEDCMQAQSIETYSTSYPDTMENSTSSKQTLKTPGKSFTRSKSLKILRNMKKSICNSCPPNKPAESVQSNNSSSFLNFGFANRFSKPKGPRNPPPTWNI
MRP resist rev: MRP-mediated drug resistance reversal | H69AR cells + 2 uM doxorubicin, CellTiter-Glo, 72 h | differential viability (reversal), % at 10 µM | hit rate 0.04% among 85,000 | AID 602;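 active = viability drop by adding the cancer drug above about 55%, with treated viability meeting a 40% cutoff, limit read from the data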;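 note: larger differential means the compound sensitizes cells more to doxorubicin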
PLAP activator: activators of human placental alkaline phosphatase | P05187 | purified PLAP enzyme, luminescent substrate read-out; hits give high values | activation fold at 20 µM | hit rate 1.2% among 96,000 | AID 696; in the data active = activation fold above about 2
FAK inh: inhibitors of human focal adhesion kinase; hit rate 0.84% among 97,000; biochemical FAK kinase activity assay; Q05397; inhibition, %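 (tested at 7 µM)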; in the data active = inhibition above about 19%
PTPN22 inh 2: inhibitors of human LYP (PTPN22) phosphatase; inhibition, % at 2 µM; hit rate 0.21% among 96,000; recombinant LYP catalytic domain, DiFMUP fluorescence;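 active = inhibition at 2 µM at or above a set limit, the screen mean plus 3 SD, cut at about 24% in these data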
Hits are given with their value; – = inactive; · = no result shown. This is a sample that favours compounds with a hit; in the whole collection about 2.2% have one here.

SMILES	MRP1 act	PTPN22 act	MRP resist rev	PLAP activator	FAK inh	PTPN22 inh 2
CCCCOc1ccc(CSc2n[nH]c(C)n2)cc1	–	–	–	–	–	–
CCn1c(SCC(=O)NCc2ccco2)nnc1-c1c[nH]c2ccccc12	–	–	–	–	–	–
COc1cccc(-c2nn(C)c3sc(C(=O)NCc4ccc5c(c4)OCO5)cc23)c1	–	–	–	2.2	–	–
COC(=O)C1=C(C)NC(=O)NC1c1cccc(OC)c1OCc1ccccc1 (stereo not given)	–	–	–	–	–	–
COc1ccc(N2CCN(c3nc(NCCO)nc(N4CCOCC4)n3)CC2)cc1	–	–	–	–	–	–
COC(=O)c1ccc(NC(=O)CSC2=NC(=O)C(c3ccccc3)C(=O)N2)cc1 (stereo not given)	–	·	·	·	·	·
Cc1nn(CCc2n[nH]c(=S)n2-c2ccc(F)c(Cl)c2)c(C)c1[N+](=O)[O-]	–	–	·	–	–	–
Cc1nc2nc(SCC(=O)c3ccc([N+](=O)[O-])cc3)[nH]c2cc1Br	–	·	·	·	·	·
O=C(NCCc1ccccc1)C(=O)c1c(-c2ccccc2)cc2ccccn12	8.3	·	·	·	·	·
O=C(CSc1ncn[nH]1)N(C1CCCCC1)C1CCCCC1	–	–	–	2	–	–
CN(NC1CC(=O)N(c2ccccc2)C1=O)c1ccccc1 (stereo not given)	–	·	·	·	·	·
Cc1ccc(-c2cc(-c3ccccc3)no2)c(O)c1	5.3	·	·	·	·	·
CC(C)(C)CNc1cc(N2CCCC2)ccc1[N+](=O)[O-]	4.8	–	·	–	–	–
CC(C)c1ccc(NC(=O)c2snc3ccc(Cl)cc23)cc1	–	·	·	·	·	·
C=CCn1c(Cc2nc3ccc(Cl)cc3[nH]2)n[nH]c1=S	–	–	·	2.4	–	–
Cc1ccc(C(=O)N(Cc2ccccc2)C(C)(C)C)cc1C	–	·	·	·	·	·
Cc1cccc(OCCCCc2c(C)n[nH]c2C)c1	–	–	–	–	–	–
Cc1ccc(S(=O)(=O)NCC(=O)N(CC(=O)NC2CCCC2)c2ccc3c(c2)OCCO3)cc1	–	–	–	–	–	–
COc1ccccc1NC(=O)C(=O)NNC(=O)c1ccco1	–	–	·	2.2	–	–
Cc1ccc(NS(=O)(=O)c2ccc(Cl)c(NC(=S)NC(=O)C3CCCCC3)c2)cc1Cl	–	·	·	·	·	·
O=C(COc1nsnc1N1CCOCC1)N/N=C/c1ccccc1O	5.5	·	·	·	·	·
Cc1cc(C)nc(NC2=NCC(=O)N2c2ccc3c(c2)OCCO3)n1	–	–	–	2	–	–
COc1ccc(N2C(=O)CN=C2Nc2nc(C)cc(C)n2)cc1	–	–	–	2.3	–	–
c1ccc(-c2nc(CSc3n[nH]c(-c4cccs4)n3)cs2)cc1	–	–	–	–	–	–
CCOC(=O)c1sc(Nc2nc3cc4c(cc3s2)OCO4)cc1C	4.7	·	·	·	·	·
SMILES	MRP1 act	PTPN22 act	MRP resist rev	PLAP activator	FAK inh	PTPN22 inh 2
Cn1c(=O)c(C(=O)Nc2ncccc2O)c(O)c2ccccc21	–	·	–	2.2	·	·
O=C(NCc1ccccc1)c1cccc(COc2ccccc2Cl)c1	–	–	·	–	–	–
CCCCCNC(=O)c1c[nH]c2ccc(S(=O)(=O)N3CCC4(CC3)OCCO4)cc2c1=O	–	·	·	·	·	·
CCCC(C)NC1=NCCCCC1 (stereo not given)	–	–	–	–	–	–
COc1ccc(O)c(/C=N\NC(=O)CCn2nnc3ccccc32)c1	–	–	·	2.1	–	–
CCOC(=O)c1nnc(-c2ccc(C)cc2)nc1Oc1ccc(Cl)cc1Cl	5.0	–	·	–	–	–
Cc1oc(-c2cccc(Cl)c2)nc1CN1CCC(C(=O)NCCCN2CCCC2=O)CC1	–	–	–	–	–	–
COc1ccc(N2CCN(c3nc(Cl)nc(N4CCOCC4)n3)CC2)cc1	8.8	–	–	·	–	–
Cn1nc(C(F)(F)F)c2cc(NC(=O)OCc3ccc(C(C)(C)C)cc3)sc21	7.1	–	–	–	–	–
O=C(COC(=O)CNC(=O)c1ccccc1Cl)Nc1ncc(C(F)(F)F)cc1Cl	–	·	·	·	·	·
Cc1ccn2cc(-c3ccc(NC(=O)c4ccco4)cc3)nc2c1	–	·	·	·	·	·
COc1ccc(CNC(=O)CCSCc2cccc(Cl)c2)c(OC)c1	–	·	·	·	·	·
CC(NC(=O)c1cccs1)c1n[nH]c(=S)n1C (stereo not given)	–	·	·	·	·	·
COc1ccc(-c2ccc(SCC(=O)N3CCCC3)nn2)cc1OC	–	–	–	–	–	–
COc1cc(C(=O)Nc2nc(OC)c(-c3ccccc3)c(OC)n2)cc(OC)c1OC	–	·	–	–	·	·
COc1ccc(-c2nc(=S)[nH][nH]2)cc1	–	–	–	2	–	–
CC(C)[C@H](NS(=O)(=O)c1ccccc1)C(=O)OCC(=O)N1N=C(c2ccc(Cl)cc2)CC1c1ccco1 (stereo not given in full)	–	·	·	·	·	·
CC1CN(C(=O)c2ccc(N3CCCCC3)c([N+](=O)[O-])c2)CC(C)O1 (stereo not given)	–	·	·	·	·	·
O=C(c1ncn[nH]1)N1CCN(c2nc(-c3ccccc3)cs2)CC1	–	–	–	2.6	–	–
CCOc1ccccc1C(=O)Nc1cnn(Cc2ccc(F)cc2)c1	–	·	·	·	·	·
CC(C(=O)N1c2ccccc2CCc2ccccc21)n1nnc(-c2ccc(N(C)C)cc2)n1 (stereo not given)	8.2	–	–	·	–	–
O=C(CSCc1ccc(Cl)cc1)Nc1nccs1	–	–	–	–	–	–
COc1ccc(-c2nnc(SC(C)C(=O)Nc3ccc4c(c3)OCCO4)o2)cc1 (stereo not given)	–	–	–	2.1	–	–
CCN(CC)C(=O)NC1CC(=O)N(c2ccc(OC)cc2)C1 (stereo not given)	–	·	·	·	·	·
O=C(NCc1ccccc1Cl)c1ccc(S(=O)(=O)Nc2cccc(C(F)(F)F)c2)cc1	–	·	·	·	·	·
SMILES	MRP1 act	PTPN22 act	MRP resist rev	PLAP activator	FAK inh	PTPN22 inh 2
CCC(OC(=O)CC1Sc2ccccc2NC1=O)C(=O)NCC1CCCO1 (stereo not given)	–	–	–	2	–	–
Cc1ccc(NC(=S)N2CCN(c3ncccn3)CC2)c(C)c1	–	·	·	·	·	·
O=C(O)CCN1C(=O)/C(=C/c2ccc(-c3nc4ccccc4s3)o2)SC1=S	–	–	·	–	–	24
Cc1cc(C)nc(SCC(=O)Nc2ccc(S(=O)(=O)N3CCCCC3)cc2)n1	–	–	–	2.1	–	–
O=C(O)CC(C(=O)O)N1C(=O)/C(=C/c2ccc(-c3nc4ccccc4s3)o2)SC1=S (stereo not given)	–	–	·	–	–	–
C=CCn1c(Cc2ccc(OC)cc2)nnc1SCc1nc2ccccc2c(=O)[nH]1	–	–	–	–	–	–
COC(=O)c1c(NC(=O)CSc2n[nH]c(N)n2)sc(C)c1C	–	–	–	–	–	–
Cc1ccc2oc(-c3ccccc3)nc2c1	–	–	–	–	–	–
Nc1nc(Sc2ccc(C(F)(F)F)cc2[N+](=O)[O-])n[nH]1	–	–	–	2	–	–
CC1(C)Oc2ccc3ccc(=O)oc3c2-c2cn[nH]c21	–	–	–	–	24	–
O=c1[nH]c2c(cc1CNCCN1CCOCC1)c(-c1cccc(F)c1)nn2-c1ccccc1	·	·	–	2	·	·
Cc1ccc(Cl)cc1N1CCN(C(=O)Cc2ccc(-n3c(=O)[nH]c4ccsc4c3=O)cc2)CC1	9.7	·	·	·	·	·
O=C(CSc1ncn[nH]1)c1ccccc1	–	–	–	2.2	–	–
CCOc1ccc(S(=O)(=O)NCc2ccccn2)cc1	–	–	–	2	–	–
